Measured values published in PubChem BioAssay (Tox21).
Values joined by “and” are separate entries in the source; they are usually repeats but may differ in a detail not shown here. Identical values can stand only once. Records with an inconclusive call do not appear. Entries that show only a call come without a potency. More than one record can exist for a structure, and the calls need not agree. Active and inactive are the calls of the source. Unless noted, the call rests on the fitted dose curve; in most records, active means well fitted curve in the direction sought with a large enough effect in the repeat runs; inconclusive means weak or mixed curves; inactive means no such curve, though single readings can be large; an effect the other way counts as inactive or inconclusive.

What was measured:
[1] = molecular target: Retinoic acid receptor RXR-alpha (Homo sapiens) (UniProt P19793); test: qHTS assay to identify small molecule agonists of the RXR signaling pathway (AID 1159527; calls by dose curve; further: nearly all actives have a fitted effect of over 35% in size; further: potency means the concentration at half of the fitted maximal effect)
Summary of the method: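 Reporter activation is measured as beta-lactamase activity via FRET substrate cleavage (emission 460/530 nm) in HEK 293T cells expressing an RXR-alpha-driven bla construct, following 16 hr compound exposure at 37 C.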

[2] = qHTS assay to identify small molecule agonists of the RXR signaling pathway - cell viability counter screen (AID 1159529); further: series mostly up to about 77 µM; nearly all actives have a fitted effect of over 50% in size
Summary of the method: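 Tox21 10K compounds were tested for cytotoxicity against GeneBLAzer RXR-alpha HEK 293T cells grown in 2% charcoal-stripped FBS. Exposure lasted 16 hr at 37 C, 5% CO2; viability read by CellTiter-Glo luminescence.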

[3] = qHTS assay to identify small molecule antagonists of the retinoid acid receptor (RAR) signaling pathway - cell viability counter screen (AID 1159551); further: nearly all actives have a fitted effect of over 35% in size
Summary of the method: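 Seed C3RL4 cells; next day add compound, then retinol to 1 uM final; incubate 6 h at 37 C; add CellTiter-Glo; read luminescence after 30 min at RT.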

[4] = qHTS assay to identify small molecule antagonists of the retinoic acid receptor (RAR) signaling pathway (AID 1159552; further: nearly all actives have a fitted effect of over 50% in size)
Summary of the method: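 Overnight-plated C3RL4 reporter cells get compound, then retinol to 1 uM final; plates sit 6 hr at 37 C, 5% CO2. A luciferase reagent is added and light output recorded after 30 min at room temperature.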

[5] = qHTS assay to identify small molecule agonists of the retinoic acid receptor (RAR) signaling pathway (AID 1159553); further: potency means the concentration at half of the fitted maximal effect
Summary of the method: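 Activation of retinol signaling was monitored via a RARE luciferase reporter in C3RL4 cells. After 6 hr compound treatment at 37 C, detection reagent was added for 30 min at room temperature before luminescence reading.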

[6] = qHTS assay to identify small molecule antagonists of the estrogen related receptor (ERR) signaling pathway from Tox21 library - cell viability counter screen (AID 1224834); further: nearly all actives have a fitted effect of over 30% in size; further: potency means the concentration at half of the fitted maximal effect
Summary of the method: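 CellTiter-Fluor fluorescence measured; ERR cells; 17.5 h compound incubation at 37 C; 30 min reagent step.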

[7] = molecular target: Luciferin 4-monooxygenase (Photinus pyralis) (UniProt P08659); test: qHTS assay to identify small molecule inhibitors of firefly luciferase (AID 1224835); further: nearly all actives have a fitted effect of over 25% in size; further: potency means the concentration at half of the fitted maximal effect
Summary of the method: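 Biochemical qHTS: compounds run as interplate titrations against purified firefly enzyme, with D-luciferin and ATP each at its KM concentration. Light output recorded by CCD imaging.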

[8] = qHTS assay to identify small molecule agonists of the constitutive androstane receptor (CAR) signaling pathway - cell viability counter screen (AID 1224836); further: series mostly up to about 92 µM; nearly all actives have a fitted effect of over 45% in size
Summary of the method: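 Fluorescence from CellTiter-Fluor indicates live cells after 23 h exposure. The human hepatoma line expresses hCAR and a CYP2B6-2.2kb reporter. Incubation medium contains 0.75 uM PK11195 (final).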

[9] = qHTS assay to identify small molecule antagonists of the constitutive androstane receptor (CAR) signaling pathway - cell viability counter screen (AID 1224837); further: series mostly up to about 92 µM; nearly all actives have a fitted effect of over 45% in size
Summary of the method: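 Using CellTiter-Fluor, viability is scored in HepG2 cells stably carrying hCAR and a 2.2kb CYP2B6 reporter after 23 hr compound exposure across 15 concentrations, with CITCO present at 50 nM.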

[10] = molecular target: Nuclear receptor subfamily 1 group I member 3 (Homo sapiens) (UniProt Q14994); test: qHTS assay to identify small molecule antagonists of the constitutive androstane receptor (CAR) signaling pathway (AID 1224838);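 further: HepG2 cells stably expressing hCAR with CYP2B6 luciferase reporter stimulated by CITCO; nearly all actives have a fitted effect of over 40% in size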; further: potency means the concentration at half of the fitted maximal effect
Summary of the method: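 Reporter luminescence was quantified after 24 h exposure of hCAR/CYP2B6-2.2kb double-stable HepG2 cells to compounds at 15 concentrations in the presence of 50 nM CITCO final.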

[11] = molecular target: Nuclear receptor subfamily 1 group I member 3 (Homo sapiens) (UniProt Q14994); test: qHTS assay to identify small molecule agonists of the constitutive androstane receptor (CAR) signaling pathway (AID 1224839); further: nearly all actives have a fitted effect of over 15% in size; further: potency means the concentration at half of the fitted maximal effect
Summary of the method: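 Stable hCAR/CYP2B6-2.2kb HepG2 line in DMEM with 10% FBS; compounds (15 concentrations) and 0.75 uM PK11195 final, 24 h at 37 C/5% CO2, then ONE-Glo luminescence after 30 min.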

[12] = qHTS assay to identify small molecule antagonists of the estrogen related receptor signaling pathway with the pleiotropic PPARgamma coactivator (PGC) from Tox21 10K library - cell viability counter screen (AID 1224840; active means well fitted cell-killing curve with a large enough effect in the repeat runs, not every such curve was filed as active; further: nearly all actives have a fitted effect of over 40% in size; further: potency means the concentration at half of the fitted maximal effect)
Summary of the method: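 Here the PGC/ERR cells serve as a cytotoxicity control: they are exposed to compounds for 17.5 hours at 37 C, and live-cell signal is quantified using CellTiter-Fluor fluorescence.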

[13] = qHTS assay to identify small molecule antagonists of the estrogen related receptor signaling pathway with the pleiotropic PPARgamma coactivator (PGC) from Tox21 10K library (AID 1224841; call rule not given here; further: actives are mostly falling curves and most rising ones were filed inactive; nearly all actives have a fitted effect of over 50% in size; further: potency means the concentration at half of the fitted maximal effect)
Summary of the method: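 Each well held 2,000 PGC/ERR cells, pre-incubated six hours (37 C, 5% CO2). Test substances in DMSO were added by pin tool and left for 18 h at 37 C before luciferase detection by One-Glo.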

[14] = qHTS assay to identify small molecule agonists of the estrogen related receptor signaling pathway with the pleiotropic PPARgamma coactivator (PGC) from Tox21 10K library (AID 1224842); further: nearly all actives have a fitted effect of over 15% in size
Summary of the method: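 PGC/ERR reporter cell line, 2,000 cells per well, incubated 6 h at 37 C before 23 nL compound in DMSO was added. After 18 h at 37 C, One-Glo luminescence read following 30 min at room temperature.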

[15] = qHTS assay to identify small molecule antagonists of the estrogen related receptor (ERR) signaling pathway - cell viability counter screen (AID 1224818);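 further: series mostly up to about 46 µM; viability measured after 17.5 h of compound exposure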
Summary of the method: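 In the same ERR cell assay, compound-treated wells (17.5 h, 37 C) were multiplexed with a fluorogenic viability reagent, CellTiter-Fluor, read after 30 min to flag cytotoxic substances.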

[16] = qHTS assay to identify small molecule antagonists of the estrogen related receptor signaling pathway with the pleiotropic PPARgamma coactivator (PGC) cell viability counter screen (AID 1224822; further: series mostly up to about 46 µM)
Summary of the method: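 Compounds in DMSO, with positive and negative controls, were applied to PGC/ERR cells (2,000/well) and left 17.5 h at 37 C before CellTiter-Fluor detection.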

Sequence of Luciferin 4-monooxygenase (Photinus pyralis) (P08659 whole entry, looked up): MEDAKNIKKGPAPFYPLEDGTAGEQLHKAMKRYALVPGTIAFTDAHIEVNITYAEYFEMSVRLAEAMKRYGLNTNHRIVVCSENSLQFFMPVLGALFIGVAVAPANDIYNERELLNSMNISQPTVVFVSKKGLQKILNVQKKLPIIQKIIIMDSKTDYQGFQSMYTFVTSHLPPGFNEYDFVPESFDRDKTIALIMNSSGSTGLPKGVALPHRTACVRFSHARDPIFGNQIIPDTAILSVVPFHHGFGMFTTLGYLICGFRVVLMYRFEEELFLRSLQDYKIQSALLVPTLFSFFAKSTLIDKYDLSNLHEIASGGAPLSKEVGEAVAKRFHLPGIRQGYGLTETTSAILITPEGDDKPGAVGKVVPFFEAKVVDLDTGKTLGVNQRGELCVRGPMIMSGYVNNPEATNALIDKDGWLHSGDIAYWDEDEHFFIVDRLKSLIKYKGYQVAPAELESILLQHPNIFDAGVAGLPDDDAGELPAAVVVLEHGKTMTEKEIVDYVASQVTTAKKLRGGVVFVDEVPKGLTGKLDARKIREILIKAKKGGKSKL
Sequence of Retinoic acid receptor RXR-alpha (Homo sapiens) (P19793 whole entry, looked up): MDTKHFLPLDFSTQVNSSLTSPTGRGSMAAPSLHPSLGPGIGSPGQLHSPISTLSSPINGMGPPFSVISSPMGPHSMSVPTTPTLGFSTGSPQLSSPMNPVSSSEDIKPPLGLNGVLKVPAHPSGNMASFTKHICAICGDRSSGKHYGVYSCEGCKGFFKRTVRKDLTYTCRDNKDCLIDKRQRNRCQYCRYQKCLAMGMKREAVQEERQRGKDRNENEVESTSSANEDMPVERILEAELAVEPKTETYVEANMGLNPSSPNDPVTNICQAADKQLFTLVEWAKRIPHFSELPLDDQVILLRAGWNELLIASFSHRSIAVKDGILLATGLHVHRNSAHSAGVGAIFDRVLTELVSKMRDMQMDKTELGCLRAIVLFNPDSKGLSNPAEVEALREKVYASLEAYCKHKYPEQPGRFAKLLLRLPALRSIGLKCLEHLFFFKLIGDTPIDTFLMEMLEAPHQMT
Sequence of Nuclear receptor subfamily 1 group I member 3 (Homo sapiens) (Q14994 whole entry, looked up): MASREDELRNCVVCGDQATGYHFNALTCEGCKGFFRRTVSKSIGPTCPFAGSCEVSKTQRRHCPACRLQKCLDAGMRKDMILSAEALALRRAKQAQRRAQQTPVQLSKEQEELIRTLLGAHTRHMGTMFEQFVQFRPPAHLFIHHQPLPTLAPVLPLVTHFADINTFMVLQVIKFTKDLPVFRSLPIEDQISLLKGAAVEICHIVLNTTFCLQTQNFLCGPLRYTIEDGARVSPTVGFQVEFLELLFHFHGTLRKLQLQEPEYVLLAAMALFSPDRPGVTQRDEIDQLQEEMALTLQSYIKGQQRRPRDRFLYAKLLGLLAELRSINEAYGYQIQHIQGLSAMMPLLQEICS

| SMILES | Potency [1] | outcome [2] | outcome [3] | Potency [4] | Potency [5] | Potency [6] | Potency [7] | Potency [8] | Potency [9] | Potency [10] | Potency [11] | Potency [12] | Potency [13] | Potency [14] | outcome [15] | outcome [16] |
| --- | --- | --- | --- | --- | --- | --- | --- | --- | --- | --- | --- | --- | --- | --- | --- | --- |
| Cc1ccc(N=C=O)cc1N=C=O | inactive | inactive | inactive | inactive | inactive | inactive | 40.9 µM (active) and 63.1 µM (active) and inactive | inactive | inactive | inactive | inactive | inactive | inactive | inactive |  |  |
| N#CN=C(N)N | inactive | inactive | inactive | inactive | inactive | inactive | inactive | inactive | inactive | inactive | inactive | inactive |  |  |  |  |
| ClCCOCCCl | inactive | inactive | inactive | inactive | inactive | inactive | inactive | inactive | inactive |  |  | inactive |  |  |  |  |
| CCOc1ccc(N)cc1 | 11 µM (active) and inactive | inactive | inactive | inactive | inactive | inactive | inactive and 79.6 µM (active) | inactive | inactive | inactive | inactive | inactive | inactive | inactive |  |  |
| N#Cc1cccc(C#N)c1 | inactive | inactive | inactive | inactive | inactive | inactive | inactive | inactive | inactive | inactive | inactive | inactive |  |  |  |  |
| FC(F)(F)c1ccc(Cl)cc1 | inactive | inactive | inactive | inactive | inactive | inactive | inactive | inactive | inactive | inactive | inactive | inactive |  |  |  |  |
| CN1C(=O)CCS(=O)(=O)C1c1ccc(Cl)cc1 (stereo not given) | inactive | inactive | inactive | inactive | inactive | inactive | inactive | inactive | inactive |  |  | inactive |  |  | inactive | inactive |
| CCSC(=O)N1CCCCCC1 | inactive | inactive | inactive | inactive | inactive | inactive | inactive | inactive | inactive | 26.5 µM (active) and inactive | inactive | inactive | inactive | inactive |  |  |
| CNc1cnn(-c2cccc(C(F)(F)F)c2)c(=O)c1Cl | inactive | inactive | inactive | inactive | 4.17 µM (active) and 5.45 µM (active) | inactive | 34.3 µM (active) and 39.9 µM (active) | inactive | inactive | inactive | 16.6 µM (active) and 24.3 µM (active) | inactive |  |  |  |  |
| CN(C)C(=O)Cl | inactive | inactive | inactive | inactive | inactive | inactive | inactive | inactive | inactive | inactive | inactive | inactive | inactive | inactive |  |  |
| O=S(=O)(O)OOS(=O)(=O)O | inactive | inactive | inactive |  |  | inactive | inactive | inactive | inactive |  |  | inactive |  |  |  |  |
| CC[N+](=O)[O-] | inactive | inactive |  | inactive | inactive | inactive | inactive | inactive | inactive | inactive | inactive | inactive |  |  |  |  |
| COP(=S)(OC)SCN1C(=O)c2ccccc2C1=O | inactive | inactive | inactive |  |  | inactive | 71.5 µM (active) and 63.3 µM (active) and inactive | inactive | inactive |  |  | inactive |  |  |  |  |
| Nc1cccc(Cl)c1 | inactive | inactive | inactive |  |  | inactive | inactive | inactive | inactive | inactive | inactive | inactive | inactive | inactive |  |  |
| CN(C)C(=O)Nc1cccc(C(F)(F)F)c1 | inactive | inactive |  | inactive | inactive | inactive | inactive | inactive | inactive | inactive | inactive | inactive |  |  |  |  |
| O=C(O)c1cc(Oc2ccc(C(F)(F)F)cc2Cl)ccc1[N+](=O)[O-] | inactive | inactive | inactive | inactive | inactive | inactive | inactive | inactive | inactive |  |  | inactive | inactive and 68.9 µM (active) | inactive |  |  |
| Cc1cccc(N)c1 | inactive | inactive | inactive |  | inactive | inactive | inactive | inactive | inactive | inactive | inactive | inactive | inactive | inactive |  |  |
| OCc1ccco1 | inactive and 5.49 µM (active) | inactive | inactive |  |  | inactive | inactive | inactive | inactive | inactive | inactive | inactive | inactive | inactive |  |  |
| Cc1ccccc1N | inactive | inactive | inactive |  |  | inactive | inactive | inactive | inactive | inactive | inactive | inactive |  |  |  |  |
| C=C(C)C(=O)OCC(CC)CCCC (stereo not given) | inactive | inactive | inactive | inactive | inactive | 55.5 µM (active) and inactive | inactive | inactive | inactive |  |  | 39.3 µM (active) and inactive | 31.2 µM (active) and inactive | inactive |  |  |
| CC(C)(C)C(=O)CCl | inactive | inactive | inactive |  |  | inactive | inactive | inactive | inactive |  |  | inactive | inactive | inactive |  |  |
